Sfp inh: blocks B. subtilis Sfp PPTase activity; Biochemical Sfp PPTase activity, qHTS; Potency, µM, inactives show largest response in the series, negative = inhibition, hits mostly inhibitors; actives 3.5% (n = 310,000); AID 1490;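 further: the enzyme is Sfp with the accession as filed and its product quenches rhodamine fluorescence; 0% = enzyme reaction without inhibitor and -100% = no enzyme wells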
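Sfp 15 nM + cpd, 15 min RT; start w/ rhodamine-CoA 5 uM, BHQ-2-YbbR 12.5 uM (final); 50 mM Hepes pH 7.6, 10 mM MgCl2, 0.01% NP-40, 0.01% BSA; read 525/598 nm at 0 and 30 min.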
PLK1 PBD inh: blocks phosphopeptide binding to human PLK1 polo-box domain; actives 2.8% (n = 360,000); Plk1 PBD binding of FITC phosphopeptide, fluorescence polarization; AID 720504; Potency, µM, inactives show max response, negative = inhibition, usual class: inhibitors; P53350; further: series mostly up to about 57 µM; on the % scale 0 is the no-effect control and ±100 the full control effect; nearly all actives have a fitted effect of over 65% in size
HP1b chromo inh: blocks HP1-beta chromodomain binding to methylated histone tails; AlphaScreen HP1-beta / biotin-H3K9me3 peptide binding; actives 0.56% (n = 390,000); P83916; AID 540317; Potency, µM (series often up to 114 µM), for inactives: at the top dose activity change, negative = inhibition, most hits filed as inhibitors; further: nearly all actives have a fitted effect of over 70% in size
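Compound inhibition of the preformed complex between 50 nM HP1-beta and 50 nM biotinylated H3K9me3 peptide was read by AlphaScreen. Buffer was PBS pH 7.4 with 0.01% Tween-20. Incubations ran 30 min at room temperature, with 10 ug/mL donor/acceptor beads.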
BAZ2B block: inhibitors of human BAZ2B bromodomain; AlphaScreen BAZ2B-H3K14Ac peptide displacement; AID 504333; actives 4.4% (n = 360,000); Potency, µM (highest dose often 114 µM), without a hit: at the highest dose activity change, negative = inhibition, usual class: inhibitors; further: on the % scale 0 is the no-effect control and ±100 the full control effect; nearly all actives have a fitted effect of over 60% in size
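Compounds, titrated to a top concentration of 110 uM, were incubated 30 min at room temperature with preformed BAZ2B/acetyl-K14 H3 peptide complex (50 nM each). Proximity signal was measured by AlphaScreen after 20 min with beads.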
G9a inh: blocks human histone lysine methyltransferase G9a | G9a H3K9 monomethylation, AlphaScreen, 2 h | AID 504332 | actives 8.8% (n = 350,000) | Potency, µM (series often up to 102 µM), for the others: at the highest dose activity, negative = inhibition, most hits filed as inhibitors | Q96KQ7; further: on the % scale 0 is the no-effect control and ±100 the full control effect; nearly all actives have a fitted effect of over 75% in size
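Compounds were preincubated with 20 nM G9a for 15 min, after which biotinylated H3K9 peptide (500 nM) and SAM (20 uM) started a 2 h room-temperature reaction. Monomethylated product was quantified by antibody-based AlphaScreen chemiluminescence.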
JMJD2A Tudor inh: JMJD2A Tudor domain (human) inhibition; AlphaScreen JMJD2A-Tudor / H3K4me3 peptide binding; AID 504339; Potency, µM (highest dose often 114 µM), without a hit: at the highest dose activity change, negative = inhibition, usual class: inhibitors; actives 4.4% (n = 390,000); further: on the % scale 0 is the no-effect control and ±100 the full control effect; nearly all actives have a fitted effect of over 50% in size
Target sequence (O75164 whole entry, looked up, the tested form may be a part): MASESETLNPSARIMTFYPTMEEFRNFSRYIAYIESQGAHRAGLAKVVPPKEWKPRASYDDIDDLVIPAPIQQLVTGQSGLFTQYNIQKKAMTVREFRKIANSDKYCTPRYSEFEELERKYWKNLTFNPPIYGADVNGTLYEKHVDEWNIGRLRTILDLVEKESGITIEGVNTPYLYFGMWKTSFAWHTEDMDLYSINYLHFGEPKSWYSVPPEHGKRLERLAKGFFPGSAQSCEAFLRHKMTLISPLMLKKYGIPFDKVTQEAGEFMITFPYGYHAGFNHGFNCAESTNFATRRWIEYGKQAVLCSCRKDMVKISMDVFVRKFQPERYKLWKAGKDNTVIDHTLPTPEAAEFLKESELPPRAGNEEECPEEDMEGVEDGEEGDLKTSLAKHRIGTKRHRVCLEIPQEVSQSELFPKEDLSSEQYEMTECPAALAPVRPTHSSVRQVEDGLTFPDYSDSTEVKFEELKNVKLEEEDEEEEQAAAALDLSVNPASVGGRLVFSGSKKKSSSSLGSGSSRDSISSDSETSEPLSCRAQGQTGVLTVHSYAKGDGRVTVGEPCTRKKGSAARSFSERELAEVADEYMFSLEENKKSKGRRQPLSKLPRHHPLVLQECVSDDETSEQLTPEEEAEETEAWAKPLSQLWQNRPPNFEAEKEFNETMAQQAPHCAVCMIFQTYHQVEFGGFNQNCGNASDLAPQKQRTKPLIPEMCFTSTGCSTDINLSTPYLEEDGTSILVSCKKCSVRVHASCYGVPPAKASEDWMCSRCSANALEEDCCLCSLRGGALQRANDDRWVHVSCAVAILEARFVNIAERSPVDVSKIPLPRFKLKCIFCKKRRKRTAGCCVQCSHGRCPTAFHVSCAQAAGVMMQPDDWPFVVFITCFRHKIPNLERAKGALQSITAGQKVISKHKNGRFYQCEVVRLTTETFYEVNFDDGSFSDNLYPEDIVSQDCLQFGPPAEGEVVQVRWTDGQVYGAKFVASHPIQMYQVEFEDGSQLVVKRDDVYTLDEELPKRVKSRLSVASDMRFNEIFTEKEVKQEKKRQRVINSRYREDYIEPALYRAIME
Active calls of the source: *; ? = inconclusive; . = no result given; ! = not active in a repeat; [ ] = dose if it differs, or a comment. This is a sample that favours compounds with a hit; in the whole collection about 12% have one here. The call rests on the fitted dose curve; in most records, active means well fitted curve in the direction sought with a large enough effect; inconclusive means small, poorly fitted or top-dose-only effect, or another doubt; inactive means no such curve, though single readings can be large; an effect the other way counts as inactive or inconclusive. Potency means the concentration at half of the fitted maximal effect.

SMILES	Sfp inh	PLK1 PBD inh	HP1b chromo inh	BAZ2B block	G9a inh	JMJD2A Tudor inh
C=C(C)C(=O)c1cccs1	-5%	.	.	.	.	.
S=c1[nH]nc(-c2ccc3ccccc3n2)o1	1%	-12%	69%	6%	8.9µM*	-33%
c1ccc(-c2nc(NCC3CCCO3)c3oc4ccccc4c3n2)cc1 (stereo not given)	-24%	-3%	44%	-9%	45µM*	-14%
CCOc1cc(CNc2ccc3c(c2)CCC3)ccc1OC	4%	.	.	?	45µM*	.
CCC(CCC(C)C1CCC2C3CCC4CC(O)CC[C@@]4(C)C3CC[C@@]12C)C(C)C (stereo not given in full)	20%	.	.	.	.	.
COc1ccc(CCNC(=O)CCS(=O)(=O)c2ccc3c(c2)NC(=O)CO3)cc1OC	9%	-3%	17%	0%	18%[0.0925 µM]	-2%
CCn1c(NCc2cccc(Cl)c2)nc2ccccc21	.	.	25%	-2%	11%[59 µM]	0%
C#CCN1C(=O)S/C(=C/C=C/c2ccc(N(C)C)cc2)C1=O	-11%	28%	20µM*	10µM*	8.9µM*	25µM*
COc1ccc2[nH]c(=O)c(CN(Cc3ccc(C)cc3)Cc3nnnn3CC3CCCO3)cc2c1 (stereo not given)	16µM*	-7%	7%	-36%	?	-16%
CCc1ccc(N2C(=O)CC(NNc3nc4ccccc4s3)C2=O)cc1 (stereo not given)	-12%	-3%	21%	-11%	14µM*	-20%
COc1cccc(C(=O)NCCS(=O)(=O)N2CCC3(CC2)OCCO3)c1	.	-2%	32%	6%	16µM*	-3%
N#Cc1cc(O)c(-n2nnc3ccccc32)cc1C#N	-19%	3%	36%	-24%	?	0%
COC(=O)c1ccc(Nc2nnc(-c3ccc(C)c(S(=O)(=O)N4CCN(C)CC4)c3)c3ccccc23)cc1	.	.	23%	-26%	?	-33%
Fc1ccc(-c2oncc2-c2nnnn2-c2ccccc2)cc1F	8%	-3%	71%	0%	8%[59 µM]	-2%[57.1 µM]
Cn1cnnc1SCC(=O)NN1C(=O)NC(C)(c2ccccc2)C1=O (stereo not given)	5%	5%	26%	-30%	22µM*	-11%
CN(C)c1ccc(/C=C2\N=C(C(C)(C)C)OC2=O)cc1	8%	?	32%	?	45µM*	1%
CC(C)(C)c1nnc(NC(=O)CCS(=O)(=O)c2ccccc2)s1	-23%	-29%	-9%	-9%	28µM*	-2%
Cn1cnc(C(=O)N2CCN(c3ccccc3)CC2)c1C(=O)N1CCN(c2ccccc2)CC1	.	?	-17%	56µM*	-46%[2.33 µM]	28µM*
CC1Cc2ccccc2N1C(=S)NC(=O)c1ccco1 (stereo not given)	40µM*	-17%	?	.	40µM*	-35%
CN(CC(=O)Nc1ccccc1Cl)C(=O)c1cc(-c2cccs2)nn1-c1ccccc1	.	-11%	12%	2%	16%[0.501 µM]	-3%
COc1ccc(C(=O)N2c3ccc(C)cc3C(C)(c3ccccc3)CC2(C)C)cc1 (stereo not given)	.	.	11%	-3%	2%[59 µM]	-18%
CCn1c(C)[n+](Cc2ccccc2)c2ccc(C(=O)OC)cc21	-8%	-12%	-3%	.	32µM*	-3%
Cc1ccc(CNCc2ccc3c(c2)OCO3)cc1	-3%	-3%	?	?	13µM*	1.4µM*
COc1ccc(-c2ccccc2C2NC(C(=O)O)CCC2C)cc1 (stereo not given)	28%	.	.	.	.	.
Cc1ccc(OCC(=O)Nc2sc3c(c2C(N)=O)CCCC3)c(C(C)(C)C)c1	.	.	15%	2%	?	-14%
SMILES	Sfp inh	PLK1 PBD inh	HP1b chromo inh	BAZ2B block	G9a inh	JMJD2A Tudor inh
O=C(C=Cc1cccc(O)c1)c1ccccc1O	.	1.7µM*	-9%	.	.	?
Cc1cc(C)c2nc(-c3ccccn3)cc(C(=O)Nc3ccc(S(=O)(=O)Nc4onc(C)c4C)cc3)c2c1	35µM*	6.7µM*	50µM*	35µM*	13µM*	56µM*
Cc1ccc(-n2cc3c(-c4cccc(Br)c4)nnc(C)c3n2)cc1	-10%	15%	4%	-2%	-32%	-12%[57.1 µM]
CCC(=O)c1cn(/C(=C\C(=O)OC(C)(C)C)CCC(OC)OC)cc1CC	.	-1%	32%	2%	-4%[2.33 µM]	-10%
COc1ccc2c(c1)CC(NC(=O)Nc1c(C)cc(C)cc1C)CO2 (stereo not given)	.	.	20%[57 µM]	-8%	-20%[59 µM]	-11%
N#CCC(=O)Nc1ccc(C(=O)Nc2cccc(S(N)(=O)=O)c2)cc1	25%	2%	-14%	-15%	1%	-23%
CCOC(=O)CSc1nc(=O)n2cccc(C)c2n1	11%	-22%	57%	-2%	15%	-13%[11.4 µM]
CC(C)(/C=N/NC(=O)CSCc1ccc(Cl)cc1)CCC#N	8%	-5%	46%	-18%	-8%	5%
O=S(=O)(NCCc1ccccc1)c1cccc2cccnc12	9%	-29%	3%	14%	50µM*	1%
COc1ccc(C(C)n2c(C)c3c(C)nnc(C)c3c2C)cc1 (stereo not given)	-16%	-20%	-14%	89µM*!	?	?
COc1ccc(CNC(=O)CCCCCn2c(=O)[nH]c3ccccc3c2=O)cc1	.	.	28%	-2%	-3%[59 µM]	-8%
O=[N+]([O-])c1ccc(N/N=C/c2ccc[nH]2)cc1	?	12%	?	45µM*	11µM*	56µM*
CC1(C)O[C@H]2[C@@H](O1)[C@@H](C(=O)Nc1ccccc1O)O[C@@H]1OC(C)(C)O[C@@H]12	.	.	44%	2%	1µM*	1%
Cn1nc(C(=O)NCc2cccc(Cl)c2)c2c1-c1ccccc1SC2	.	.	8%	-2%	-23%[59 µM]	-13%
COc1cc(/C=N/Nc2nc(C)cc(=O)[nH]2)cc(OC)c1O	?	9%	34%	-3%	28µM*	-18%
C/C(=C\c1ccccc1)CN1CCC(C(=O)N2CCCCC2)CC1	-9%	-7%	?	?	?	7.9µM*
Cc1ccc(S(=O)(=O)CCC(=O)c2ccc(O)cc2O)cc1	-11%	?	63%	9%	40µM*	-22%
COCCOC(=O)c1c(C)oc2ccc(OS(C)(=O)=O)cc12	9%	-2%	29%	-23%	34%	-13%

Bioassay records as filed in PubChem.
